Assay outcomes deposited in PubChem BioAssay by National Center for Advancing Translational Sciences (NCATS).
Tb PGK inh: qHTS Assay to Find Inhibitors of Phosphoglycerate Kinase; Phosphoglycerate kinase, glycosomal (Trypanosoma brucei brucei), P07378; PGK/GAPDH coupled, Kinase-Glo luminescence, 60 min; Potency, µM (doses to about 57.5 µM), for the others: top-dose activity change, negative = inhibition, hits mostly inhibitors; 380,000 tested, 0.043% active; AID 602233, 2012; further: potency means the concentration at half of the fitted maximal effect; nearly all actives have a fitted effect of over 60% in size
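Luminescent ATP detection (Kinase-Glo Plus) follows a 60-minute room-temperature incubation, with wells lacking PGK as controls. Buffer: 100 mM TEA (pH 7.6), 5 mM MgCl2, 0.01% Tween-20. Coupling enzyme GAPDH (100 nM final) supplies unstable 1,3-BPG in-well.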
FEN1 inh: qHTS Assay for the Inhibitors of Human Flap endonuclease 1 (FEN1). P39748. Recombinant FEN1 flap cleavage, fluorescence, 15 min. Potency, µM (doses to about 114 µM), for inactives: at the top dose activity change, negative = inhibition, most hits filed as inhibitors. 390,000 tested, 0.35% active. AID 588795, 2011; further: potency means the concentration at half of the fitted maximal effect; nearly all actives have a fitted effect of over 65% in size
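Enzyme 10 nM, 15 min RT preincubation with compound; start with substrate 50 nM final; reads at 0 and 15 min; qHTS titration, four-parameter Hill fit.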
Tb PFK inh: qHTS Assay to Find Inhibitors of T. brucei phosphofructokinase; T. brucei PFK, ADP-Glo luminescence; Potency, µM (doses to about 57.5 µM), inactives show top-dose activity, negative = inhibition, usual class: inhibitors; 330,000 tested, 0.17% active; AID 485367, 2010;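 further: potency means the concentration at half of the fitted maximal effect; 0% = uninhibited 1x PFK enzyme wells and -100% = no-enzyme wells; nearly all actives have a fitted effect of over 60% in size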
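Luminescent ADP detection (ADP-Glo, two-step: ATP depletion then ADP-to-ATP conversion for luciferase) reported PFK activity after 45 min room-temperature reaction of 1.25 nM enzyme with 0.5 mM F6P and 0.1 mM ATP at pH 8.0.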
PI5P4Ka inh: qHTS for Inhibitors of phosphatidylinositol 5-phosphate 4-kinase (PI5P4K) | 330,000 tested, 1.2% active | PI5P4Kalpha enzyme, ADP-Glo luminescence, 60 min; active compounds read low | max response, % | Phosphatidylinositol 5-phosphate 4-kinase type-2 alpha (Homo sapiens), P48426; active means max response of -50% or lower; inconclusive means between -30% and -50%; inactive means -30% or higher; further: value at the top dose of about 77 µM
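Single end-point luminescence (ADP-Glo) quantified ADP from PI5P4Kalpha turnover; ATP 5 microM final, 1 h at RT, 0.1% CHAPS and 0.28 mM EGTA in HEPES pH 7.4.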
TDP1 inh: qHTS Assay for Inhibitors of Tyrosyl-DNA Phosphodiesterase (TDP1) | 350,000 tested, 0.28% active | Tyrosyl-DNA phosphodiesterase 1 (Homo sapiens), Q9NUW8 | recombinant TDP1, AlphaScreen DNA substrate cleavage | AID 485290, 2010 | Potency, µM (doses to about 130 µM), without a hit: at the highest dose activity change, negative = inhibition, hits mostly inhibitors; further: potency means the concentration at half of the fitted maximal effect; nearly all actives have a fitted effect of over 40% in size
Target sequence (Q9NUW8 whole entry, looked up): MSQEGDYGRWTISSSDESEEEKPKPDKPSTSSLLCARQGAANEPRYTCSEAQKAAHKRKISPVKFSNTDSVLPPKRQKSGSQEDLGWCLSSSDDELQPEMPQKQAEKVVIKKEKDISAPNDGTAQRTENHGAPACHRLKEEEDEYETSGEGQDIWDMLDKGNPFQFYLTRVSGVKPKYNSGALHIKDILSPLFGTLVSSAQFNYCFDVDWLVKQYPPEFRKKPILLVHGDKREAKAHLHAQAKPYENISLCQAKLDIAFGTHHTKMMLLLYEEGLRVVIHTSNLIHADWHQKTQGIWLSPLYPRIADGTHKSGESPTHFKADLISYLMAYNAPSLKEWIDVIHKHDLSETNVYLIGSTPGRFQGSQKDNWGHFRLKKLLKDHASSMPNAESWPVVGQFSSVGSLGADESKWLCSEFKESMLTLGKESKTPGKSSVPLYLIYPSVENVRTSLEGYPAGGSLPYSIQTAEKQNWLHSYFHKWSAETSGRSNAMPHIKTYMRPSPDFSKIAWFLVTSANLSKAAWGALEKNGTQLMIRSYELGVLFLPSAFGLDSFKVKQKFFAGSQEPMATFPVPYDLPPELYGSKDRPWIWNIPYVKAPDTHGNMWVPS
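Steps: enzyme plus compound, 15 min RT; add biotin/phosphotyrosine-FITC oligonucleotide (15 nM final), react 5 min; add donor/acceptor beads (10 ug/ml final), 10 min; read AlphaScreen. Tdp1 at 1 nM final.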
WRN helicase inh: qHTS for Inhibitors of WRN Helicase | Bifunctional 3'-5' exonuclease/ATP-dependent helicase WRN (Homo sapiens), Q14191 | WRN helicase unwinding, fluorescent forked duplex, kinetic | Potency, µM (titrated, usually from 114 µM), for inactives: at the top dose activity change, negative = inhibition, hits mostly inhibitors | 360,000 tested, 0.46% active | AID 651768, 2012; further: potency means the concentration at half of the fitted maximal effect; nearly all actives have a fitted effect of over 55% in size
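Primary qHTS, 1536-well format. 20 nM WRN + compound, 15 min RT; start with 100 nM forked fluorophore/quencher duplex, 2 mM ATP (final); kinetic read ex 525/em 598 nm.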
Numbers without * were called inactive; i = inactive; ? = inconclusive; . = no result given; ! = not active in a repeat; [ ] = another dose, or the depositor's remark. Compounds with a hit are over-represented: about 1.5% of the library has one in this group of screens. Unless noted, the call rests on the fitted dose curve; in most records, active means well fitted curve in the direction sought with a large enough effect; inconclusive means small, poorly fitted or top-dose-only effect, or another doubt; inactive means no such curve, though single readings can be large; an effect the other way counts as inactive or inconclusive. Unless noted, on the % scale 0 is the no-effect control and ±100 the full control effect.

SMILES	Tb PGK inh	FEN1 inh	Tb PFK inh	PI5P4Ka inh	TDP1 inh	WRN helicase inh
C=C(C)C(=O)Nc1cccc(C2=NOC3(C2)C[C@H](C(N)=O)N(C(=O)c2ccccc2)C3)c1 (some centres undefined)	11.2µM*	-17.1%	-28.6%	-28.2	?	-6.0%[11.6 µM]
CCOC(=O)C1=C(CNCc2ccc(F)cc2)NC(=O)NC1c1cccc([N+](=O)[O-])c1 (centres undefined)	-0.7%	2.5%	0.4%	3.7	8.2%	-8.0%
CSCC[C@H](NS(=O)(=O)c1ccc(C(C)=O)cc1)c1nnc2ccccn12	-16.2%	-11.4%	-10.1%	?	39.8µM*	?
CCOC(=O)C1=C(C)N=c2s/c(=C/c3ccc(OCC(=O)O)cc3)c(=O)n2C1c1ccc(OC)cc1OC (centres undefined)	?	?	4.8%	-10.1	.	-6.5%
CC(=O)NC(Cc1c(F)c(F)c(F)c(F)c1F)C(=O)NCC(N)C(=O)c1ccccc1 (centres undefined)	.	-1.8%	.	.	.	.
CC1=C(C(=O)OCc2ccccc2)C(c2ccccc2OS(=O)(=O)c2ccc(C)cc2)NC(=O)N1CCCC(=O)O (centres undefined)	-2.8%	-19.2%	.	-71.9*	.	-7.0%
Cc1c(C(=O)Nc2ccccc2)cn2c(nc3ccccc32)c1C#N	4.7%	-7.0%	-2.6%	-1.7	7.1%	-12.9%
Cn1cc(/C=C/c2cc[n+](C)cc2)c2cc(Cl)ccc21	-1.6%	50.1µM*	-9.4%	-14.1	.	-3.4%[57.1 µM]
CN1CCN(S(=O)(=O)c2ccc(NC(=S)NC(=O)c3ccc(Cl)cc3)cc2)CC1	-1.7%	-14.3%	-5.6%	-51.4*	11.5%	-31.4%
CC1(C)CCC[C@@](C)([C@H]2CC[C@]3(C)[C@@H]2[C@H](O)CC2[C@@]4(C)CC[C@H](O)C(C)(C)[C@@H]4[C@@H](O)C[C@]23C)O1 (some centres undefined)	.	.	.	.	5.6%	.
Nc1nnnn1/N=C/c1ccc(O)cc1	-25.6%	-13.8%	-8.5%	-2.0	0.9%	-9.5%
O=C(O)Cn1c2ccccc2c2n[nH]c(=S)nc21	-2.7%	3.2%	?	-55.9*	.	-0.9%
CCc1ccc(Nc2n[n+](-c3ccccc3)c(-c3ccc(N(CC)CC)cc3)s2)cc1	i	-16.9%	2.7%	-58.8*	.	-5.9%
O=C(O)c1ccc(N2C(=O)/C(=C/c3ccc(-c4ccc([N+](=O)[O-])cc4)o3)C=C2c2ccccc2)cc1	?	?	3.7%	-94.1*	1.2%	56.2µM*
O=C(Cc1ccccc1)N/N=C/c1cc(Br)cc(Br)c1O	-1.7%	-0.7%	-0.7%	-57.2*	.	-6.4%
CCOc1ccc(N(C)c2ccc(/C=C3/SC(=S)NC3=O)cc2)cc1	-8.9%	?	-6.7%	-55.2*	5.9%	?
CC1(C)CC(=O)C2=C(C1)NC(=S)C(C#N)C21CCCCC1 (centres undefined)	-2.1%	14.8%	3.5%	-61.8*	4.3%	3.8%
CCOC(=O)OCC1OC(c2ccccc2)C=CC1OC(=O)OCC (centres undefined)	.	.	.	.	10.1%[21 µM]	.
CCN(CC)CCOC(=O)c1ccc(N/C=C(/C#N)c2nc(-c3ccc(OC)cc3)cs2)cc1	-6.4%	?	?	-68.6*	.	?
S=C1Cc2ccccc2N1	?	?	-1.6%	-63.8*	4.8%	6.4%
Cc1ccc(S(=O)(=O)N[C@H]2COC(=O)[C@@H](C)COC(=O)C/C=C\[C@H]2C)cc1	.	.	.	.	0.5%[21 µM]	.
O=C(CSc1nc2cc(Cl)ccc2s1)c1ccco1	3.7%	-8.6%	-7.9%	.	-6.2%	-8.6%
Cc1nc2cc(-c3ccccc3)sc2c(=O)n1N	10µM*	-16.8%	-29.5%	-71.7*	-7.9%	-30.0%
COC(=O)NC(/C(C(=O)OC)=C(\C)NCc1ccccc1)c1ccc(F)cc1 (centres undefined)	.	.	.	.	10.1%[21 µM]	.
O=C(NCCCN1CCOCC1)C(=O)N/N=C/c1c2ccccc2cc2ccccc12	-11.6%	39.8µM*	-2.0%	1.5	5.6%	-31.0%[57.1 µM]
SMILES	Tb PGK inh	FEN1 inh	Tb PFK inh	PI5P4Ka inh	TDP1 inh	WRN helicase inh
CC(C)(C)c1ccc(Cn2cnc3c(cnn3C(C)(C)C)c2=O)cc1	.	14.1%	.	.	.	.
CCN1CCN(Cc2ccc(NC(=O)c3ccc(C)c(NC(=O)c4ccc5n[nH]nc5c4)c3)cc2C(F)(F)F)CC1	7.3%	11.8%	5.1%	-1.4	5.0%	-6.4%
O=C(OCc1cccc(C(F)(F)F)c1)c1ccc(-c2nnn(Cc3ccc(F)cc3)n2)cc1	-3.9%	16.6%	.	.	1.9%	.
CCOC(=O)CCN1C(=O)[C@H]2[C@H]3[C@H](O)[C@H](O)C/C(=N/OC[C@@H](O)COCc4ccco4)[C@H]3CC[C@@H]2C1=O	.	.	.	.	2.6%[21 µM]	.
O=C1/C(=C\c2cccc(O)c2O)SC(=S)N1Cc1ccccc1	-25.1%	-30.9%	?	-27.0	.	-23.5%
O=C1NC(=S)N/C1=C/c1cc([N+](=O)[O-])ccc1O	i	-3.0%	5.6%	-60.9*	-0.7%	?
OC[C@@H]1[C@@H](c2ccc(Cl)cc2)C(c2cccc(Cl)c2)=NN1c1ccccc1	0.5%	-0.5%	3.9%	2.7	39.8µM*!	-1.9%
C(=C\c1ccnc2ccccc12)/c1cccnc1	.	8.3%	.	.	.	.
Cc1c(C#N)c(O)[nH]c(=O)c1N=Nc1ccc(Br)cc1C(=O)O	-6.3%	?	?	-58.6*	.	-29.0%
CC(C)(C)c1csc(NC(=O)CCS(=O)(=O)c2ccc(F)cc2)n1	-1.7%	.	.	3.6	.	19.5%
CCCCCN(CCCCC)c1ccc(/C=C/c2ccnc3ccccc23)cc1	.	-14.0%	.	.	.	.
CCOC(=O)N/N=C1/C[C@@H](O)[C@@H](O)[C@@H]2[C@@H]3C(=O)N(Cc4ccc5c(c4)OCO5)C(=O)[C@H]3CC[C@H]12	.	.	.	.	3.7%[21 µM]	.
C(=C/c1nccc2c1[nH]c1ccccc12)/c1ccc2c(c1)OCO2	i	44.7µM*	-2.2%	-17.8	1.8%	-23.0%
O=C1NC(=S)S/C1=C/c1ccc(Oc2cnccn2)cc1	-1.0%	2.1%	-6.9%	-77.9*	5.8%	-18.7%[57.1 µM]
Cc1ccc2oc(=O)c3cc(C(=O)NCCN4CCN(C)CC4)sc3c2c1	6.1%	3.8%	-3.2%	0.7	2.2%	6.6%
CCOC(=O)C1=C(C)Nc2nc(=S)[nH]n2C1c1ccc(Cl)cc1 (centres undefined)	-4.5%	-16.3%	3.2%[0.46 µM]	-60.0*	4.0%	0.6%
